Experimental data as given in PubChem BioAssay AID1159580 (chemical genetic matrix, 2015).
“And” between values parts separate entries of the source, which are not always exact repeats. Equal entries are not always repeated. About 2,000 (36%) of roughly 5,500 compounds were called active. Not shown: some 18% with an inconclusive outcome. No stated cut-off is given here; in the data, active means normalized growth mostly below about 0.91 (no sharp cut-off); inconclusive means no clear call, values can overlap the other calls; inactive means mostly above about 0.92. The list shows a part of the results.

Assay: chemical genetic growth profiling, strain panel (AID 1159580);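 further: tested at 20 µM; growth read once vehicle control cultures reached saturation at 30 °C; 1 = growth at the plate median or of vehicle wells; lower values mean less growth of the strain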
Conditions: S. cerevisiae deletion strains, growth OD

Measured: normalized growth

COC(=O)C[C@H]1C2(C)CC34OC5(C)O[C@@]6([C@H](OC)C(OC(=O)C(C)C)[C@]7(C)C(/C(=C(/OC)C(C)C)C(=O)O[C@H]7c7ccoc7)[C@@]6(O5)[C@H](OC)[C@@]3(OC)C2OC(C)=O)[C@]14C (stereo partly specified)
inactive: locus YAL013W, strain DEP1, active compounds read low 1.02 | locus YAL021C, strain ccr4, active compounds read low 1 | locus YAL026C, strain drs2, active compounds read low 0.994 | locus YAL030W, strain snc1, active compounds read low 0.984 | locus YBL061C, strain skt5, active compounds read low 0.962 | locus YBR009C, strain hhf1, active compounds read low 0.965 | locus YBR021W, strain FUR4, active compounds read low 1.02 | locus YBR023C, strain chs3, active compounds read low 0.994 | locus YBR171W, strain sec66, active compounds read low 0.989 | locus YBR229C, strain ROT2, active compounds read low 1.01 | locus YBR231C, strain swc5, active compounds read low 0.979 | locus YBR279W, strain paf1, active compounds read low 0.985 | locus YCL011C, strain gbp2, active compounds read low 0.975 | locus YCL016C, strain dcc1, active compounds read low 0.976 | locus YCL029C, strain bik1, active compounds read low 1.03 | locus YCL069W, strain vba3, active compounds read low 0.983 | locus YCR088W, strain abp1, active compounds read low 0.989 | locus YDL005C, strain med2, active compounds read low 0.972 | locus YDL035C, strain GPR1, active compounds read low 1.03 | locus YDL040C, strain nat1, active compounds read low 0.984 | locus YDL074C, strain BRE1, active compounds read low 1.04 | locus YDL101C, strain DUN1, active compounds read low 1.02 | locus YDL134C, strain PPH21, active compounds read low 1.01 | locus YDL185W, strain tfp1, active compounds read low 1.02 | locus YDL192W, strain arf1, active compounds read low 1.03 | locus YDR001C, strain nth1, active compounds read low 0.974 | locus YDR069C, strain doa4, active compounds read low 0.96 | locus YDR101C, strain arx1, active compounds read low 1.02 | locus YDR137W, strain rgp1, active compounds read low 0.95 | locus YDR159W, strain sac3, active compounds read low 1 | locus YDR162C, strain NBP2, active compounds read low 1.02 | locus YDR195W, strain ref2 0.986 | locus YDR297W, strain sur2, active compounds read low 0.967 | locus YDR318W, strain mcm21, active compounds read low 1.03 | locus YDR334W, strain swr1, active compounds read low 0.965 | locus YDR335W, strain msn5, active compounds read low 0.97 | locus YDR388W, active compounds read low 1.02 | locus YDR392W, strain spt3, active compounds read low 0.992 | locus YDR502C, strain sam2, active compounds read low 1 | locus YEL003W, strain gim4, active compounds read low 0.976 | locus YEL037C, strain rad23, active compounds read low 0.99 | locus YEL061C, strain CIN8 (second series), active compounds read low 0.978 | locus YER015W, strain faa2, active compounds read low 0.978 | locus YER016W, strain bim1, active compounds read low 0.98 | locus YER110C, active compounds read low 1.02 | locus YER111C, strain swi4, active compounds read low 0.969 | locus YER155C, strain BEM2 (second series), active compounds read low 0.967 | locus YER155C, strain BEM2, active compounds read low 1 | locus YER167W, strain BCK2, active compounds read low 1.02 | locus YFR010W, strain ubp6, active compounds read low 0.992 | locus YGL078C, strain dbp3, active compounds read low 0.994 | locus YGL086W, strain mad1, active compounds read low 1.01 | locus YGL167C, strain pmr1, active compounds read low 0.992 | locus YGL173C, strain kem1, active compounds read low 0.985 | locus YGL227W, strain vid30, active compounds read low 0.979 | locus YGL240W, strain doc1, active compounds read low 0.965 | locus YGL248W, strain PDE1, active compounds read low 1.01 | locus YGL253W, strain hxk2, active compounds read low 0.983 | locus YGR135W, strain pre9, active compounds read low 1.02 | locus YGR229C, strain SMI1, active compounds read low 0.998 | locus YGR252W, strain gcn5, active compounds read low 0.994 | locus YHR013C, strain ard1, active compounds read low 0.943 | locus YHR027C, strain rpn1, active compounds read low 0.994 | locus YHR030C, strain SLT2, active compounds read low 0.969 | locus YHR079C, strain IRE1 (second series), active compounds read low 1 | locus YHR079C, strain IRE1, active compounds read low 1 | locus YHR094C, strain hxt1, active compounds read low 1.01 | locus YHR129C, strain ARP1, active compounds read low 1.02 | locus YHR142W, strain chs7, active compounds read low 0.97 | locus YHR200W, strain rpn10, active compounds read low 1.02 | locus YIL066C, strain RNR3, active compounds read low 1.04 | locus YIL073C, strain SPO22, active compounds read low 1.02 | locus YIL125W, strain kgd1, active compounds read low 1.01 | locus YIR030C, strain dcg1, active compounds read low 1.02 | locus YJL092W, strain hpr5, active compounds read low 0.973 | locus YJL095W, strain BCK1 (second series), active compounds read low 0.995 | locus YJL095W, strain BCK1, active compounds read low 0.995 and 0.969 | locus YJL115W, strain asf1, active compounds read low 0.967 | locus YJL129C, strain trk1, active compounds read low 0.944 | locus YJL134W, strain LCB3, active compounds read low 1.01 | locus YJL154C, strain vps35, active compounds read low 0.981 | locus YJL164C, strain tpk1, active compounds read low 1.01 | locus YJL166W, strain qcr8, active compounds read low 0.99 | locus YJL168C, strain set2, active compounds read low 1.01 | locus YJL187C, strain SWE1 (second series), active compounds read low 1.01 | locus YJR043C, strain POL32, active compounds read low 1.03 | locus YJR066W, strain TOR1, active compounds read low 0.884 | locus YKL009W, strain mrt4, active compounds read low 0.959 | locus YKL068W, active compounds read low 0.998 | locus YKL085W, strain MDH1 (second series), active compounds read low 1.01 | locus YKL085W, strain MDH1, active compounds read low 1.01 | locus YKL160W, strain elf1, active compounds read low 0.987 | locus YKR001C, strain vps1, active compounds read low 0.992 | locus YKR026C, strain gcn3, active compounds read low 0.983 | locus YKR091W, strain srl3, active compounds read low 0.984 | locus YLL001W, strain dnm1, active compounds read low 0.973 | locus YLL026W, active compounds read low 0.978 | locus YLL041C, strain sdh2, active compounds read low 0.987 | locus YLR027C, strain aat2, active compounds read low 0.974 | locus YLR039C, strain RIC1, active compounds read low 0.908 | locus YLR058C, strain SHM2, active compounds read low 1.01 | locus YLR102C, strain apc9, active compounds read low 1 | locus YLR113W, strain HOG1, active compounds read low 1.01 | locus YLR221C, strain rsa3, active compounds read low 0.976 | locus YLR258W, strain gsy2, active compounds read low 0.996 | locus YLR262C, strain YPT6 (second series), active compounds read low 0.997 | locus YLR262C, strain YPT6, active compounds read low 0.754 | locus YLR268W, strain sec22, active compounds read low 1.03 | locus YLR320W, strain mms22, active compounds read low 0.988 | locus YLR342W, strain FKS1 (second series), active compounds read low 0.987 | locus YLR342W, strain FKS1, active compounds read low 0.982 | locus YLR357W, strain rsc2, active compounds read low 1.01 | locus YLR370C, strain arc18, active compounds read low 0.971 | locus YLR371W, strain rom2, active compounds read low 1.04 | locus YLR384C, strain iki3, active compounds read low 0.984 | locus YLR418C, strain cdc73, active compounds read low 1.04 | locus YML016C, strain PPZ1, active compounds read low 1.01 | locus YML032C, strain rad52, active compounds read low 1 | locus YML120C, strain ndi1, active compounds read low 0.982 | locus YML124C, strain tub3, active compounds read low 1.01 | locus YMR058W, strain fet3, active compounds read low 0.97 | locus YMR078C, strain ctf18, active compounds read low 1.01 | locus YMR125W, strain sto1, active compounds read low 0.986 | locus YMR129W, active compounds read low 0.986 | locus YMR205C, strain PFK2, active compounds read low 1 | locus YMR223W, strain ubp8, active compounds read low 1.01 | locus YMR231W, strain pep5, active compounds read low 0.975 | locus YMR307W, strain GAS1, active compounds read low 1.23 | locus YNL067W, strain RPL9B, active compounds read low 1.01 | locus YNL071W, strain lat1, active compounds read low 0.989 | locus YNL153C, strain GIM3, active compounds read low 1.03 | locus YNL183C, strain NPR1, active compounds read low 0.935 | locus YNL209W, strain ssb2, active compounds read low 0.985 | locus YNL233W, strain BNI4, active compounds read low 1.04 | locus YNL248C, strain rpa49, active compounds read low 0.977 | locus YNL250W, strain rad50, active compounds read low 1.04 | locus YNL271C, strain bni1, active compounds read low 1.02 | locus YNL298W, strain CLA4, active compounds read low 1 | locus YNL307C, strain MCK1, active compounds read low 1.02 | locus YNL322C, strain KRE1 (second series), active compounds read low 0.972 | locus YNL322C, strain KRE1, active compounds read low 1.01 | locus YNR049C, strain mso1, active compounds read low 0.96 | locus YNR052C, strain pop2, active compounds read low 1.03 | locus YOL006C, strain TOP1, active compounds read low 1.06 | locus YOL012C, strain htz1 0.933 | locus YOL147C, strain pex11, active compounds read low 1.02 | locus YOR001W, strain rrp6, active compounds read low 0.967 | locus YOR061W, strain CKA2, active compounds read low 1.04 | locus YOR069W, strain VPS5, active compounds read low 1.01 | locus YOR070C, strain gyp1, active compounds read low 1.01 | locus YOR080W, strain dia2, active compounds read low 0.964 | locus YOR083W, strain WHI5, active compounds read low 0.993 | locus YOR106W, strain vam3, active compounds read low 0.953 | locus YOR136W, strain idh2, active compounds read low 1 | locus YOR144C, strain elg1, active compounds read low 1.01 | locus YOR184W, strain ser1, active compounds read low 1.04 | locus YOR231W, strain MKK1, active compounds read low 0.955 | locus YOR265W, strain rbl2, active compounds read low 0.994 | locus YOR270C, strain vph1, active compounds read low 0.866 | locus YOR290C, strain snf2, active compounds read low 0.962 | locus YOR316C, strain cot1, active compounds read low 1 | locus YPL051W, strain arl3, active compounds read low 1 | locus YPL078C, strain atp4, active compounds read low 0.964 | locus YPL106C, strain sse1, active compounds read low 1.02 | locus YPL240C, strain hsp82, active compounds read low 0.988 | locus YPL256C, strain CLN2, active compounds read low 0.966 | locus YPR119W, strain clb2, active compounds read low 1 | locus YPR141C, strain kar3, active compounds read low 1.02 | locus YPR163C, strain tif3, active compounds read low 1.02 | locus YPR167C, strain met16, active compounds read low 1.01 | strain wtn01, active compounds read low 0.995
